Key:
[1] = molecular target: Bromodomain-containing protein 4 (Homo sapiens) (UniProt O60885); conditions: Compound concentration 20.0 uM, Protein concentration 2.0 uM, Result type QC Liability
[2] = molecular target: T1, Transcription intermediary factor 1-alpha (Homo sapiens) (UniProt O15164); conditions: Compound concentration 20.0 uM, Protein concentration 2.0 uM, Result type QC Liability
T1 sequence (whole entry): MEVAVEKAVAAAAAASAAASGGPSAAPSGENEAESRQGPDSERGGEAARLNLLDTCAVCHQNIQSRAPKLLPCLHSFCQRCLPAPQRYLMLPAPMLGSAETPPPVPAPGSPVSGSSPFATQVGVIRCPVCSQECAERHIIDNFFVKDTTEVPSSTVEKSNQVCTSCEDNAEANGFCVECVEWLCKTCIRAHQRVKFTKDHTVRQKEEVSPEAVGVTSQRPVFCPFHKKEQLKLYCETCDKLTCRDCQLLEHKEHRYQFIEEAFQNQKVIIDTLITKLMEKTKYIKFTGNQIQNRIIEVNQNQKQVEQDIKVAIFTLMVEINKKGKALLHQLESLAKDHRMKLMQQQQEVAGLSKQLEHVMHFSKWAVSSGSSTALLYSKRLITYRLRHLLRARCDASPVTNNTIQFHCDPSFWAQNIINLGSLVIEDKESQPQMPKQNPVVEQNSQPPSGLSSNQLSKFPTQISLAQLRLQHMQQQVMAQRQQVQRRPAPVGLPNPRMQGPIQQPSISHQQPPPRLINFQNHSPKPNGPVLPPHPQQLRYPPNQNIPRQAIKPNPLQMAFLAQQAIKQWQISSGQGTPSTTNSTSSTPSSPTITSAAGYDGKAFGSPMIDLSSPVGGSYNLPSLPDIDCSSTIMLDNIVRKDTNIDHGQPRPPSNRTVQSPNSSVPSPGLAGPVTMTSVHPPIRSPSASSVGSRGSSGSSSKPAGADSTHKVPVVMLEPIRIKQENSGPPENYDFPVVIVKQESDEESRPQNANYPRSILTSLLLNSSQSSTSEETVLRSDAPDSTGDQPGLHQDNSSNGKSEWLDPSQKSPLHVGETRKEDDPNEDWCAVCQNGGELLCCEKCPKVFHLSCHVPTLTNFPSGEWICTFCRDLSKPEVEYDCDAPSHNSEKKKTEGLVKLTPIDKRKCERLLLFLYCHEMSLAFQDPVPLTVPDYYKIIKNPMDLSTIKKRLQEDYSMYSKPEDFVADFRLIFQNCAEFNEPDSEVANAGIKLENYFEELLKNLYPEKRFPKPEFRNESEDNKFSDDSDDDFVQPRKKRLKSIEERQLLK

SMILES: CC(=O)N1CCC(c2ccc(C(=O)NC3=NCCN3)cc2C(F)(F)F)CC1
- ΔTm [1]: -0.26 °C
- ΔTm [2]: 0.31 °C

SMILES: CSc1ccc(C(=O)/C=C/c2cc(C)c(OC(C)(C)C(=O)O)c(C)c2)cc1
- ΔTm [1]: -3.49 °C
- ΔTm [2]: -3.46 °C

SMILES: COc1cc2c(NC3CCN(C(C)C)CC3)nc(C3CCCCC3)nc2cc1OCCCN1CCCC1
- ΔTm [1]: -2.43 °C
- ΔTm [2]: -2.96 °C

SMILES: CCCS(=O)(=O)Nc1ccc(F)c(Nc2ncnc3cnc(-n4cnc(C)c4)nc23)c1F
- ΔTm [1]: -2.57 °C
- ΔTm [2]: -1.9 °C

SMILES: CCCCCCCC/C=C\CCCCCCCC(=O)NCCO
- ΔTm [1]: -1.73 °C
- ΔTm [2]: -2.56 °C

SMILES: COc1cc(C(=O)NC2CCN(C)CC2)ccc1Nc1ncc2c(n1)N(C1CCCC1)CC(F)(F)C(=O)N2C
- ΔTm [1]: 7.37 °C
- ΔTm [2]: -2.21 °C

SMILES: COc1cc2nc([C@@H]3CCCS(=O)(=O)C3)n(C)c2cc1NC(=O)c1cccc(C(C)(F)F)n1
- ΔTm [1]: 0.39 °C
- ΔTm [2]: 0.7 °C

SMILES: O=S(=O)(Nc1ccc(C(O)(C(F)(F)F)C(F)(F)F)cc1)c1cccs1
- ΔTm [1]: -2.9 °C
- ΔTm [2]: -0.69 °C

SMILES: CN(C)CCCN1c2ccccc2Sc2ccc(Cl)cc21
- ΔTm [1]: -1.94 °C
- ΔTm [2]: -3.45 °C

SMILES: O=C1Nc2nc(-c3c(O)cccc3OCC3CC3)cc([C@@H]3CCCNC3)c2CO1
- ΔTm [1]: -0.38 °C
- ΔTm [2]: 0.45 °C

SMILES: Cc1c(NC(=O)c2ccc(C(C)(C)C)cc2)cccc1-c1cn(C)c(=O)c(Nc2ccc(C(=O)N3CCOCC3)cc2)n1
- ΔTm [1]: -9.46 °C
- ΔTm [2]: 0.14 °C

SMILES: CN1CCN(c2ccc(Nc3ncc4cc5n(c4n3)C3(CCCCC3)CNC5=O)nc2)CC1
- ΔTm [1]: -0.66 °C
- ΔTm [2]: -0.72 °C

SMILES: C=CC1C[C@]1(NC(=O)[C@@H]1C[C@@H](Oc2cc(-c3csc(NC(=O)C(C)C)n3)nc3c(Br)c(OC)ccc23)CN1C(=O)[C@@H](NC(=O)OC1CCCC1)C(C)(C)C)C(=O)O (some centres undefined)
- ΔTm [1]: 1.06 °C
- ΔTm [2]: 2.85 °C

SMILES: Cc1nn(-c2ccccc2)c(Nc2ccccc2C(=O)O)c1-c1cc2nccnc2c(F)c1F
- ΔTm [1]: -1.68 °C
- ΔTm [2]: 0.83 °C

SMILES: CCN1CCN(Cc2ccc(C(=O)Nc3ccc(C)c(Oc4ccc5c(c4)CC(=O)N5)c3)cc2C(F)(F)F)CC1
- ΔTm [1]: -2.44 °C
- ΔTm [2]: -3.11 °C

SMILES: N=C(N)NCCC[C@H](NC(=O)CC1(CC(=O)N2CCN(C(c3ccccc3)c3ccccc3)CC2)CCCC1)C(=O)NCc1ccccc1
- ΔTm [1]: -0.62 °C
- ΔTm [2]: -1.18 °C

SMILES: COc1ccccc1[C@@H]1CNCCC12CCN(C(=O)[C@](OC)(c1ccccc1)C(F)(F)F)CC2
- ΔTm [1]: -0.33 °C
- ΔTm [2]: 0.2 °C

SMILES: CNC(=O)c1ccc2c(c1)NC(=O)/C2=C(\Nc1ccc(CN2CCCCC2)cc1)c1ccccc1
- ΔTm [1]: -3.03 °C
- ΔTm [2]: -3 °C

SMILES: C[C@@H]1CCNC(=O)c2cc3ccc(C(=O)Nc4nc5ccccc5n4CCCN(C)C)cc3n21
- ΔTm [1]: -0.87 °C
- ΔTm [2]: -0.45 °C

SMILES: CC1CNCCc2c1nc1ccnn1c2N1CC(C(=O)N2CCC(C)(C)C2)C1 (centres undefined)
- ΔTm [1]: -3.66 °C
- ΔTm [2]: 0.37 °C

SMILES: O=C1CCCc2[nH]c(-c3ccnc(NCC4CC4)c3)c(Nc3ccccc3)c21
- ΔTm [1]: -0.67 °C
- ΔTm [2]: -0.08 °C

SMILES: NC(=O)c1sc2nc(N3CCC(NC[C@H](O)c4ccccn4)CC3)cc(C(F)(F)F)c2c1N
- ΔTm [1]: -3.3 °C
- ΔTm [2]: -3.39 °C

SMILES: CC(=O)Nc1nc(CN2CCC[C@H](Cc3cc(C)nc(C)c3)C2)cs1
- ΔTm [1]: 0.35 °C
- ΔTm [2]: -1.42 °C

SMILES: O=C(Cc1ccccc1)Nc1nnc(N2C[C@H]3C[C@@H]2CN3c2cccnn2)s1
- ΔTm [1]: -1.06 °C
- ΔTm [2]: -2.54 °C

SMILES: Cc1ccc(NC(=O)c2ccc3c(c2)OCCO3)cc1NC(=O)c1ccc2nc(OCCN3CCCC3)ccc2c1
- ΔTm [1]: -12.8 °C
- ΔTm [2]: -0.86 °C

SMILES: CC[C@@H](Nc1c(C#N)c(-c2ccc(-c3cccc(C)c3F)cc2)nc2cnccc12)C(=O)O
- ΔTm [1]: -1.25 °C
- ΔTm [2]: -1.3 °C

SMILES: Cc1c(-c2c(F)cc(C(N)=O)c3[nH]c4c(c23)CC[C@H](C(C)(C)O)C4)cccc1-n1c(=O)c2cccc(F)c2n(C)c1=O
- ΔTm [1]: -0.86 °C
- ΔTm [2]: 0.6 °C

SMILES: CNc1nc(-c2ccc3c(N)n[nH]c3c2)cc(N2C[C@@H](C(=O)NC3CCCCC3)CC[C@H]2C)n1
- ΔTm [1]: 0.26 °C
- ΔTm [2]: -2.05 °C

SMILES: Cc1nn(-c2nc3ccc(Cl)c(Cl)c3[nH]2)c(O)c1C1OC(=O)c2ccccc21 (centres undefined)
- ΔTm [1]: -4.43 °C
- ΔTm [2]: -1.16 °C

SMILES: C[C@H](CCC(=O)O)[C@H]1CC[C@H]2[C@@H]3[C@H](O)C[C@@H]4C[C@H](O)CC[C@]4(C)[C@H]3C[C@H](O)[C@]12C
- ΔTm [1]: -2.7 °C
- ΔTm [2]: -2.48 °C

SMILES: C=C1/C(=C\C=C2/CCC[C@]3(C)[C@@H]([C@H](C)CCCC(C)(C)O)CC[C@@H]23)C[C@@H](O)C[C@@H]1O
- ΔTm [1]: -7.29 °C
- ΔTm [2]: -4.59 °C

SMILES: Cc1ccc2c(NS(=O)(=O)c3ccccc3Cl)cccc2c1Oc1ncccc1-c1ccnc(N[C@H]2CCCNC2)n1
- ΔTm [1]: 0.99 °C
- ΔTm [2]: 1.37 °C
